Assay outcomes deposited in PubChem BioAssay by several laboratories.
KKLEB tox = counter-screen for CF NF-kB inhibitors: cytotoxicity. KKLEB CF airway cells viability, ATPlite luminescence, overnight; active compounds read low; cells stimulated with P. aeruginosa culture filtrate. hit rate 0.36% among 360,000. activity change (cytotoxicity), % at 5 µM;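 active = corrected activity change at or below -50% at 5 µM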
CF NFkB inh = inhibitors of cystic fibrosis induced NF-kB; inhibition, % at 5 µM; KKLEB NF-kB-GFP reporter, PAF-induced, GFP fluorescence overnight; AID 588850; hit rate 0.86% among 360,000;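 active = at least 50% inhibition at 5 µM, scaled per plate between neutral and stimulator controls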;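 note: PAF is a Pseudomonas aeruginosa culture filtrate used as stimulus; plate controls were PAF-stimulated DMSO wells for no effect and unstimulated DMSO wells for full effect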
PAX8 inh HTS = PAX8 transcriptional activity inhibition | RMG-I TPO-luciferase reporter, SteadyGlo, 24 h | inhibition, % at 12.6 µM | hit rate 1.2% among 360,000 | AID 652154;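 active = mean replicate inhibition at least 60% with every replicate also reaching 60%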;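 note: luciferase light reporting Pax8 driven TPO promoter activity; plate controls were median of neutral control wells for no effect and mitoxantrone controls for full effect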
EWS-Fli inh = inhibitors of EWS/Fli oncoprotein transcriptional activity | A673 NR0B1-luciferase reporter, viability-normalised | inhibition, % at 12.6 µM | hit rate 0.67% among 350,000;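 active = mean inhibition of at least 50% after viability correction, with every replicate also passing that limit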;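 note: firefly luciferase signal divided by Alamar Blue viability fluorescence both relative to DMSO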
HIF-2a block = HIF-2a inhibition; 786-0 RCC cells HIF-2a reporter, luciferase luminescence, overnight; inhibition, % at 18.8 µM; hit rate 0.72% among 360,000;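 active = inhibition of the luminescence signal of 40% or more relative to plate controls, in a single-dose primary screen at 18.75 µM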
Mdm2 MdmX conf = Mdm2/MdmX (human) interaction inhibition, confirmed. SaOS-2 split-luciferase Mdm2/MdmX complementation, luminescence. shares compounds with HIF-2a block. hit rate 99% among 740. AID 504601. inhibition, % at 8 µM;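 active = mean inhibition of the luminescence signal across two replicates at or above 26 percent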
HIF-2a inh conf = confirmation of HIF-2a inhibitors. shares compounds with HIF-2a block. 786-0 RCC cells, HIF-2a luciferase reporter luminescence, overnight. inhibition, % at 18.8 µM. hit rate 56% among 1,800. AID 651580;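 active = mean inhibition across four replicates of at least 40 percent at the single tested concentration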
HIF-1a cs = counter-screen for HIF-2a inhibitors: HIF-1a inhibition in MiaPaCa-2 cells; shares compounds with HIF-2a block; MiaPaCa-2 HIF-1a luciferase reporter, desferoxamine, overnight; inhibition, % at 18.8 µM; hit rate 72% among 1,800; AID 651589;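 active = mean inhibition of the reporter signal across four replicates at the single tested dose of 50% or more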
The depositor's hits bear a star; . = no result given. Sampled rows, rich in hits. Any-hit rate of the full collection: about 2.1%.

SMILES | KKLEB tox | CF NFkB inh | PAX8 inh HTS | EWS-Fli inh | HIF-2a block | HIF-2a inh conf | HIF-1a cs | others
C[C@@H]1CCCCO[C@@H](CN(C)Cc2ccc(C(=O)O)cc2)[C@H](C)CN([C@@H](C)CO)C(=O)c2cc(NC(=O)Nc3ccc(F)cc3)ccc2O1 | . | . | 2.7 | -4.4 | . | . | .
O=C(COC(=O)CCCOc1ccc(Cl)cc1Cl)NCc1ccc(F)cc1 | 0.5 | 4.3 | -2.8 | . | 52.3* | 46.1* | 40.5
COc1ccccc1N(Cc1cc(=O)[nH]c2ccccc12)C(=O)c1ccccc1 | 13.1 | -19.1 | 2.2 | -22.1 | 67.3* | -4.4 | 1.9
O=C(NC1CCCC1)N[C@H]1C=C[C@H](CC(=O)N2CCOCC2)O[C@H]1CO | . | . | -4.9 | 5.5 | . | . | .
Cc1cc(C(=O)Nc2ccc3c(c2)C(=O)N(C)[C@@H]2CC[C@H](CC(=O)N[C@H](C)c4ccccc4)O[C@@H]2CO3)no1 | . | . | 8.1 | 2.7 | . | . | .
C[C@@H]1CN([C@@H](C)CO)S(=O)(=O)c2ccc(-c3cncnc3)cc2O[C@H]1CN(C)C(=O)C1CC1 | . | . | . | -3.1 | . | . | .
CN(C)CC(=O)N1[C@@H]2Cn3c(ccc(C4=CCCC4)c3=O)[C@H]1[C@@H](C(=O)NCC1CC1)[C@@H]2CO | . | . | . | 2.3 | . | . | .
Cc1ccc(C(=O)OCC(=O)Nc2c(C)n(C)n(-c3ccccc3)c2=O)cc1[N+](=O)[O-] | -16.5 | -0.6 | -9.0 | 10.8 | 5.3 | . | .
Cc1noc(C)c1NC(=O)N(C)C[C@@H]1OCCCC[C@@H](C)Oc2ccc(NC(=O)Nc3ccc(F)cc3)cc2C(=O)N([C@@H](C)CO)C[C@H]1C | . | . | -6.3 | -9.5 | . | . | .
O=C(NC1CCCCC1)c1ccc2ccccc2c1 | -5.7 | 15.0 | -203.0 | -73.1 | -249.6 | . | .
CC(C)CC#Cc1ccc2c(c1)O[C@H](CN(C)C(=O)c1ccncc1)[C@@H](C)CN([C@H](C)CO)S2(=O)=O | . | . | . | -7.1 | . | . | .
CC1Cc2ccccc2N1S(=O)(=O)c1cccc(C(=O)N2CCN(c3ncccn3)CC2)c1 (stereo not given) | 7.5 | -2.8 | 31.3 | -29.4 | -13.1 | . | . | Mdm2 MdmX conf=100.5*
CC(C)(C)C(=O)/C(=C/c1ccc(Cl)cc1)n1cncn1 | -23.1 | 48.0 | 85.8* | 49.3 | 92.9* | 88.4* | 98.1*
COC(=O)c1cn(CCCNC(=O)Nc2ccccc2)nn1 | . | . | 5.5 | -4.6 | . | . | .
O=C(NNC(=S)Nc1ccc(Cl)c(Cl)c1)c1ccccn1 | -29.5 | 35.9 | 57.2 | 27.1 | -166.5 | . | . | Mdm2 MdmX conf=85.0*
Cc1cccc(Oc2ccc(NC(=O)c3ccccc3C(=O)O)cc2)c1C | 9.4 | -4.5 | 0.8 | 11.5 | -35.8 | . | .
CC(=O)c1sc(NC(=O)C2CC(=O)N(Cc3ccccc3)C2)nc1-c1ccccc1 (stereo not given) | -13.3 | -3.1 | 18.4 | 4.9 | 40.5* | 8.9 | 28.7
O=c1c(Cl)c(Cl)cnn1-c1ccccc1 | -80.8* | 96.7* | 108.1* | 69.7* | 93.9* | 98.0* | 104.4*
N#CC1(NC(=O)CN2C(=O)c3ccccc3C2=O)CCCCC1 | 8.5 | -3.1 | 2.1 | -4.1 | 17.8 | . | .
COc1cc(OC)c2c(-c3cccc(-c4ccc(F)c(Cl)c4)c3)cc(=O)oc2c1 | 0.0 | 16.9 | 16.9 | 46.5 | 9.9 | . | .
CN(C)c1nc(C=C(C#N)C#N)c(Cl)n1-c1ccc(F)cc1 | -96.4* | 85.6* | 68.1* | 38.0 | 91.2* | 92.3* | 92.1*
FC(F)(F)c1cnc(NNC(=S)Nc2ccccc2)c(Cl)c1 | 7.7 | -1.5 | 7.7 | 21.9 | 45.3* | 60.8* | 13.1
O=C(Nc1ccc(F)cc1)N1CC(=O)N2[C@H](CO)[C@H](c3ccc(C#Cc4ccc(F)cc4)cc3)[C@@H]2C1 | . | . | 8.6 | 9.1 | . | . | .
O=C(c1cccs1)N1CCN=C1SCc1ccc(F)cc1 | 0.8 | -7.7 | -7.7 | -85.6 | 52.0* | -31.7 | 17.5
Cc1ccc(N(NC(=O)C(O)(c2ccccc2)c2ccccc2)C(=O)CCl)cc1 | -66.4* | 57.8* | 107.1* | . | 50.2* | 32.2 | 99.3* | Mdm2 MdmX conf=102.2*
